Data: PubChem BioAssay AID651718 (The Scripps Research Institute Molecular Screening Center, 2012)
Among all 360,000 compounds or so, about 2,700 (0.75%) were called active. Cut-off read from the data, not from the text of the source: active = inhibition above about 4.5%; inactive = the rest. The list comes from a sample in which actives are over-represented; it also holds similar structures and randomly drawn compounds.

Each compound was assayed on Methionine sulfoxide reductase A (Bos taurus) (assay: inhibition of methionine sulfoxide reductase A – biochemical, absorbance, bovine, HTS, primary screen (AID 651718;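 note: 0% = vehicle wells with enzyme and 100% = reference inhibitor wells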)). Details: purified bovine MsrA, absorbance read-out; at 15.5 µM; hits give high values.

inhibition, active:
NC(=O)c1ccc(Nc2ccc3c(c2)CCC3)c([N+](=O)[O-])c1 13.9%, CC(=O)c1sc2nc(SCC(=O)N3CCCCC3)[nH]c(=O)c2c1C 6.38%, Cc1occc1C(=O)N/N=C/c1ccc(-c2cccc([N+](=O)[O-])c2)o1 4.99%, O=C(Oc1c(-c2ccco2)oc2ccccc2c1=O)c1cccnc1 5.77%, O=C(N/N=C/C=C/c1ccco1)c1cccs1 5.18%, CCc1nnc(NS(=O)(=O)c2ccc(NC(=S)NC(=O)/C=C/c3cccs3)cc2)s1 4.76%, COc1ccc(/C=C/C(=O)NC(=S)N2CCCC(C(N)=O)C2)cc1 (stereo not given) 5.75%, CC1CCCCN1S(=O)(=O)c1ccc(C(=O)Nc2nnc(-c3cccs3)o2)cc1 (stereo not given) 4.79%, CCC1S/C(=N/N=C/c2ccco2)NC1=O (stereo not given) 4.55%, COc1ccc(C(=O)CSc2nc(C)cc(C)n2)cc1[N+](=O)[O-] 11.2%, COC(=O)/C(C#N)=C/c1occc1C 5.68%, COc1ccc(-c2cc3ccc(OCc4nn[nH]n4)cc3oc2=O)cc1 6.87%, CCn1cc(/C=C(\NC(=O)c2ccc(C)cc2)C(=O)NCCN2CCOCC2)c2ccccc21 4.67%, COc1ccc(/C=N/Nc2cc(N3CCOCC3)nc(C)n2)c(OC)c1 5.8%, O=C(Cc1ccccn1)c1ccc(O)cc1O 4.91%, COc1ccc(/C=C2\SC(=O)N(CCC(=O)NC3CCS(=O)(=O)C3)C2=O)cc1 (stereo not given) 7.15%, N#Cc1c(N)nc2c3c(sc(=N)c2c1N)NC(=O)CC3c1ccccc1Cl (stereo not given) 6.25%

inhibition, inactive:
CCC(C(=O)OC)n1cnc2scc(-c3ccc(C)cc3)c2c1=O (stereo not given) 2.62%, Cn1nc(C(=O)OCC(=O)N(Cc2ccccc2)C(C)(C)C)c2ccccc2c1=O -1.57%, COC(=O)c1ccc(CN2C(=O)[C@]3(OCCC=C[C@H]3C)c3c(Br)cccc32)cc1 1.8%, O=C(CNC(=O)c1cccs1)N/N=C/c1cccc(Br)c1 0.52%, O=C(O)c1ccc(F)c(S(=O)(=O)Nc2ccccc2)c1 -0.45%, COc1cccc(-c2ccc(SCC(=O)N3CCN(c4ccccc4)CC3)nn2)c1 -0.38%, C[C@H](O)[C@@H]1CN2CCc3ccc(-c4ccc5c(c4)OCO5)cc3[C@@H]2C[C@@H]1N(C)C(=O)C1CCCCC1 -0.49%, O=C1Nc2ccccc2C1=NN=Cc1ccco1 0.16%, O=C(CCNC(=O)c1ccccc1)NN=Cc1ccc(Br)o1 0.9%, COc1ccc(/C=C2\SC(=N)N(c3ccc(F)cc3)C2=O)cc1 -0.72%, CCOC(=O)C1CSCCS(=O)(=O)N1Cc1ccc(Cl)cc1 (stereo not given) -0.33%, Cc1cc(N2CCN(C(=O)OC(C)(C)C)C[C@H]2C)ccc1N1CCN(Cc2ccccc2)[C@H](C)C1 -0.82%, COCCNC(=S)N(C)[C@H]1C[C@H]2c3[nH]c4ccccc4c3CCN2C[C@H]1[C@H](C)O 0.16%, CCCc1ccc(OCc2ccc(C(=O)N/N=C/c3cccc([N+](=O)[O-])c3)o2)c(OC)c1 0.9%, Cc1[nH]c2ccccc2c1/C=N/NC(=O)CNC(=O)c1ccc2c(c1)OCO2 2.56%, C=CC1=CCN(S(=O)(=O)C(C)(C)C)[C@@H]1CCO -1.1%, Cc1ccc(/C=N/NC(=O)Cn2nc(C)c(Br)c2C)o1 1.58%, CCn1cnc2scc(-c3ccc(C)c(C)c3)c2c1=O 0.83%, Brc1cc(/C=N/n2cnnc2)oc1Br 2.05%, COc1ccc(CCNC(=S)NC(=O)/C=C/c2ccc(C)cc2)cc1OC 0.54%, COC(=O)Cc1nnn2c1[C@H](C)[C@H](c1ccccc1[N+](=O)[O-])OCC2 0.24%, COC(=O)C1=C(C)N(Cc2cccc(C(F)(F)F)c2)C(=NCc2ccccc2)NC1c1ccccc1C(F)(F)F (stereo not given) -1.24%, CC(=O)C1=C(C)N(Cc2ccccc2)C(=S)NC1c1cccc(Br)c1 (stereo not given) 0.33%, CCNC(=S)NNC(=O)c1ccc2ncccc2c1 0.98%, Cc1cc(C)c(S(=O)(=O)NCCCN2CCOCC2)cc1Br -0.29%, Nc1nnnn1/N=C/c1cccc(Br)c1 0.5%, CN1CCN(CC(=O)C23CC4CC(CC(C4)C2)C3)CC1 -0.74%, O=S1(=O)c2c(cccc2N2CCCCC2)O[C@H](COCc2ccccc2)CN1C1CC1 -0.51%, COC(=O)[C@]12C[C@H](CC(=O)NCc3ccc(C)o3)C(=O)N(CCC3=CCCCC3)C1=C[C@H](C(C)(C)C)O[C@@H]2C -0.16%, COc1ccccc1C(=O)N/C(=C/c1ccco1)C(=O)Nc1ccc(C(=O)O)cc1 3.68%, COc1cc(/C=N/NC(=O)Nc2ccccc2)ccc1OCCOc1ccccc1C 0.83%, CCOC(=O)c1cc(C)nc(S(C)(=O)=O)c1C#N 1.83%, Fc1ccccc1/C=N/Nc1cc(N2CCCCC2)ncn1 1.96%, C=CCOc1ccc(C2/C(=C(\O)c3c(C)[nH]c(C(=O)OC)c3C)C(=O)C(=O)N2CCN(C)C)cc1 (stereo not given) 1.79%, O=C(NC(Cc1c[nH]c2ccccc12)C(=O)N/N=C/c1ccc(Br)cc1)c1cccs1 (stereo not given) 1.85%, O=c1[nH]c2ccc(S(=O)(=O)N3CCCC3)cc2[nH]1 -0.78%, Cc1ccc2nc(SCc3nnc(-c4ccccc4[N+](=O)[O-])o3)c(C#N)cc2c1 -0.69%, CC(=O)C1=C(C)N(Cc2ccc(Cl)cc2)C(=S)NC1c1ccc(F)cc1 (stereo not given) 0.08%, COCCN(CCOC)S(=O)(=O)NC[C@H]1O[C@@H](n2cnc3c(N)ncnc32)[C@H](O)[C@@H]1O -0.9%, O=c1[nH]c(-c2ccccc2)cn1C1CCN(Cc2ccc(-c3nc4ccc(F)cc4nc3-c3ccccc3)cc2)CC1 1.06%, CCCN(CC(=O)Nc1ccccc1OC)C(=O)CCC(=O)c1ccc(F)cc1 -0.69%, O=C(Nc1ccc(C(=O)O)cc1)/C(=C\c1ccccc1)NC(=O)c1ccc(Br)cc1 -0.28%, COc1ccc(Cl)cc1NC(=O)CN(C)C(=O)c1cn(-c2ccccc2)nc1-c1cccs1 0.13%, COc1ccc(CN2CCNC(=O)C2CC(=O)N(C)Cc2ccccn2)cc1OC (stereo not given) -0.62%, CCOc1ccc2ccccc2c1/C=N/NC(=O)c1c(C)cc(C)[nH]c1=O 2.01%, Cc1ccc(N)cc1CN1CCN(c2ncc(Cc3ccccc3)cn2)CC1 -0.75%, CSCc1nnc(NC(=O)c2ccc(S(=O)(=O)N3CCCCC3C)cc2)o1 (stereo not given) -0.31%, Nc1ccn([C@@H]2O[C@H](C(=O)N[C@H]3CCCCNC3=O)[C@@H](O)[C@H]2O)c(=O)n1 -0.17%, Cc1ccccc1-n1c(C)cc(/C=N/NC(=O)c2ccc(CN3CCOCC3)cc2)c1C 1.71%, C/C(=N\OCC(=O)Nc1ccc(Br)cc1)c1cccs1 0%, C=CCNC(=S)NNC(=O)c1ccc(Br)o1 -0.22%, CCC1SC2=NCCN2C1(O)c1ccc(Cl)cc1 (stereo not given) -0.53%, CC(C)CC(CCc1ccccc1)OS(N)(=O)=O (stereo not given) 0.27%, COC(=O)CSc1nnc(NC(=O)CCc2ccccc2)s1 0.95%, COc1ccc(C2=NS(=O)(=O)N(C)C(C(=O)NC(C)c3ccccc3)=C2)cc1 (stereo not given) 4.29%, Cc1cc(OC(=O)NCCc2ccc(F)cc2)ccc1F 0.24%, CCOc1ccccc1/C=N/NC(=O)CNC(=O)COc1ccccc1 0.86%, COC(=O)[C@]12C[C@H](CC(=O)NCCC(C)C)C(=O)N(CCc3ccc(OC)c(OC)c3)C1=C[C@H](C(C)(C)C)O[C@@H]2C -0.48%, COc1ccc(-c2ccccc2C2Cc3nnccc3CN2C(=O)Nc2ccccc2)cc1 (stereo not given) 2.13%, COc1cccc(CNC(=O)[C@H]2CCCN2C(=O)[C@H]2CCCN2C(=O)C2CCCCC2)c1 -0.24%, Nc1[nH]c(C(=O)c2ccc(Br)cc2)c(-c2ccc3c(c2)OCO3)c1C(=O)NCCc1c[nH]c2ccccc12 1.06%, O=C(NCCc1nnc2ccc(SCC(=O)N3CCOCC3)nn12)c1ccccc1 -0.18%, COc1cccc(CNC(=O)[C@H]2CCCN2C(=O)[C@H]2CCCN2C(=O)c2ccc(F)cc2)c1 -0.32%, COc1ccc(C2/C(=C(/O)c3ccccc3)C(=O)C(=O)N2c2ncccn2)cc1OC (stereo not given) 1.66%, CCOc1cc(/C=C2\SC(N3CCCC(C)C3)=NC2=O)ccc1O (stereo not given) 3.02%, COc1cc(/C=C/C(=O)OCC(=O)N2CCOCC2)ccc1OCC#N 2.74%, Cn1c(=NC(=O)c2ccco2)sc2cccc(F)c21 4.22%, O=C(Cc1ccccc1)Nc1ccc(NC(=O)c2cccnc2)cc1 -0.64%
